Screens: PubChem, The Scripps Research Institute Molecular Screening Center
CHRM1 PAM: positive allosteric modulators of human M1 muscarinic receptor. hit rate 0.088% among 360,000. activation, % at 3 µM. AID 588819. CHO-K1 hM1, Fluo-8 calcium fluorescence, ACh EC20; 0% = ACh EC20, 100% = maximal ACh. P11229; in the data active = activation above about 19%, passing the limit was not always enough
Target sequence (P11229 whole entry, looked up): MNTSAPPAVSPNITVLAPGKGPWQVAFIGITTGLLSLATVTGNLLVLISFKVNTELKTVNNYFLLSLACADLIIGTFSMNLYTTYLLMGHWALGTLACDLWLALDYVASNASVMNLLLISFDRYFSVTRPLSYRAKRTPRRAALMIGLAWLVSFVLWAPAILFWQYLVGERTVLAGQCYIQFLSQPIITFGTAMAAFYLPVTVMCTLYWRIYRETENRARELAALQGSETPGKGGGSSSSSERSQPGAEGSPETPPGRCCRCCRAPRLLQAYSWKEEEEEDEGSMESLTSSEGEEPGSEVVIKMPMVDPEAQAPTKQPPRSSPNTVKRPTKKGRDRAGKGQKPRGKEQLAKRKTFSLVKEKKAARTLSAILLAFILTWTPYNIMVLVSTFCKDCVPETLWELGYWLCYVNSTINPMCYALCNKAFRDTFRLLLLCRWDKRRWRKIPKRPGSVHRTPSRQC
CHRM1 agonist: agonists of human M1 muscarinic receptor. activation, % at 3 µM. hit rate 0.33% among 360,000. AID 588814. CHO-K1 hM1, Fluo-8 calcium fluorescence, agonist mode; 0% DMSO, 100% acetylcholine EC100;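 active = activation above the run's mean compound activation plus 3 SD, cut at about 16% in these data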;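 note: peak over basal fluorescence ratio within a 140 s kinetic read after compound addition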
M1 ag parental: counter-screen for M1 agonists: effect in parental CHO-K1 cells | Fluo-8 calcium fluorescence; scaled to maximal ATP response, vehicle zero | activation, % at 3 µM | hit rate 0.48% among 360,000 | AID 602248; in the data active = activation above about 15%;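 note: untransfected CHO-K1 host cells lacking M1 receptor as counterscreen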
CHO-K1 Ca PAM: counter-screen for M1 PAMs: effect in parental CHO-K1 cells; activation, % at 3 µM; AID 602247; hit rate 0.02% among 360,000; ATP EC20, Fluo-8 calcium fluorescence; 0% at ATP EC20, 100% at ATP max;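 active = activation above the run cutoff, the mean activation of all test compounds plus 3 SD, cut at about 40% in these data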;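 note: peak over basal fluorescence ratio in a 140 s read after ATP addition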
CHO-K1 Ca antag: nonselective inhibitor or artifact in parental CHO-K1 cells; ATP-induced calcium, Fluo-8 fluorescence; hit rate 0.6% among 360,000; inhibition, % at 3 µM;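 active = inhibition above a per-plate cutoff, the plate's mean sample inhibition plus 3 SD, cut at about 24% in these data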;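 note: 0% = DMSO plus EC80 ATP and 100% = DMSO alone without ATP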
CHRM1 antagonist: human CHRM1 antagonism; P11229; CHO-K1 hM1, Fluo-8 calcium fluorescence, ACh EC80 antagonist; inhibition, % at 3 µM; hit rate 1.3% among 360,000; AID 588852;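 active = percent inhibition above its own plate's cutoff, namely the mean of that plate's compound wells plus 3 SD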;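 note: peak over basal fluorescence ratio during 140 s after agonist addition; 0% = ACh EC80 plus DMSO and 100% = DMSO alone without agonist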
An asterisk follows results filed as active; x = not tested or not shown. Compounds with a hit are over-represented: about 2.3% of the library has one in this group of screens.

SMILES	CHRM1 PAM	CHRM1 agonist	M1 ag parental	CHO-K1 Ca PAM	CHO-K1 Ca antag	CHRM1 antagonist
COC(=O)c1ccccc1-c1c2ccc(=N)cc-2oc2cc(N)ccc12	-24	890*	678*	-23	88*	102*
COc1ccc(-c2csc(C(C)(O)c3ccc(F)c(F)c3)n2)cc1 (centres undefined)	-10	-6	1	14	-9	9
O=C(CN1CCN(C(c2ccccc2)c2ccccc2)CC1)N1N=CCC1c1ccccc1 (centres undefined)	-25	-6	5	18	-9	48*
O=C1CC(NS(=O)(=O)c2cccs2)CN1c1ccccc1 (centres undefined)	5	-3	1	16	-7	-9
c1ccc(SCCc2ccncc2)cc1	-29	-9	1	4	6	101*
CCOc1ccc(-n2nc3c(=O)n(CCN4CCCCC4)nc(C)c3c2C)cc1	-25	-11	-1	-12	13	31*
CCOC(=O)C(C#N)(Cc1ccc2ccccc2n1)Cc1ccc2ccccc2n1	-13	0	6	5	-10	10
Cc1cccc(C)c1NC(=O)CN(C)C(C)C(=O)Nc1ccccc1-c1ccccc1 (centres undefined)	15	-1	1	20	-15	-13
Cc1ccc(NC(=O)CN(C)C(=O)C(C)OC(=O)c2ccccc2NCCO)cc1 (centres undefined)	28*	2	0	8	-2	-27
CC(=O)c1cccc(CN2CCN(Cc3ccc(C)cc3)C(CCO)C2)c1 (centres undefined)	-20	-9	1	10	-11	40*
c1ccc(OCCN2CCNCC2)cc1	4	-1	0	0	-7	-8
Cc1ccc(C(=O)NNC(=S)NC(=O)c2ccc(Cl)cc2)cc1	-38	98*	102*	-19	9	45*
O=c1[nH]cnc2c1sc1nc(C(F)F)cc(-c3ccccc3)c12	9	-3	-1	-12	1	-2
CCOC(=O)C1=C(C)Nc2nc3ccccc3n2C1c1ccc(O)cc1 (centres undefined)	2	-1	0	0	-6	-3
C/C(=N\n1c(C)nc2ccccc2c1=O)c1ccc(C)o1	28*	-1	0	-1	-6	-10
COC(=O)c1ccc(/C=N/OCC(=O)NC2CCCCCCC2)cc1	5	-4	4	19	-3	-10
Cc1ccc(OC(C)C(=O)Nc2ccc(S(=O)(=O)Nc3nccs3)cc2)cc1 (centres undefined)	11	9	3	9	-4	-11
CC(C(=O)NCC1(c2ccccc2)CCCC1)N1CCOCC1 (centres undefined)	-2	-7	1	10	-5	-3
COc1cc2nc(C3CCC3)nc(N3CCN(c4ccccc4OC)CC3)c2cc1OC	-25	-9	2	14	-14	66*
O=C(C[n+]1cc(-c2ccc(Cl)cc2)n2c1CCCCC2)c1ccccc1	-8	-8	0	-15	0	14
Cc1c(Cl)cccc1NC(=S)NNS(=O)(=O)c1ccc([N+](=O)[O-])cc1	5	-2	0	8	0	1
CC1CCN(c2nc3ccc(C(=O)N4CCN(Cc5ccc6c(c5)OCO6)CC4)cc3s2)CC1	-17	-11	0	3	9	29*
Cc1ccc2nc(NC(=O)COC(=O)CSc3nc(C)cc(C)n3)sc2c1	-5	-2	2	1	-3	1
COc1ccc(/C=C(\NC(=O)c2ccc(Cl)cc2)C(=O)NCC2CCCO2)cc1OC (centres undefined)	7	-2	1	6	-10	-7
Nc1c(C(=O)O)cnc2c(-c3ccc(Cl)cc3)cnn12	4	-1	0	6	-4	5
SMILES	CHRM1 PAM	CHRM1 agonist	M1 ag parental	CHO-K1 Ca PAM	CHO-K1 Ca antag	CHRM1 antagonist
Cc1cccc(C)c1NC(=O)C(=O)NCCc1c[nH]c2ccccc12	7	17*	8	18	-15	-32
NC(=O)CC(NC(=O)c1cccc(Br)c1)c1ccc(NC2CCN(Cc3ccccc3)CC2)c([N+](=O)[O-])c1 (centres undefined)	-26	-11	1	11	-14	46*
CCN1/C(=C/c2ccc3cccc(C)c3[n+]2CC)Sc2ccccc21	-7	14	10	8	24	51*
Cc1ccc(N2C(=O)c3ccccc3C2=O)nc1	-4	-5	0	-8	-10	7
O=C1C(O)CCN1Cc1ccccc1 (centres undefined)	-1	-3	0	-2	-21	-3
Cc1ccc2c(c1)C(=O)N1[C@H]3c4cc(Cl)ccc4OC[C@@H]3[C@H](c3ccccc3)[C@]1(C)C(=O)N2	-4	-2	0	-4	-8	-3
CC(NC(=O)C12CC3CC(CC(C3)C1)C2)C(=O)NN=Cc1ccc([N+](=O)[O-])o1 (centres undefined)	9	-9	0	8	-2	102*
NC(=NCc1ccc2c(c1)OCO2)NC(=O)c1ccccc1	-10	-3	2	-8	13	24*
O=C(c1ccc(OC2CCN(CCc3ccccc3)CC2)cc1)N1CCCCC1CCCO (centres undefined)	-8	-7	1	20	-8	30*
CN(C)CCCN1c2ccccc2CCc2ccccc21	-25	-6	1	7	5	87*
C=CCN(CC(O)c1cccc([N+](=O)[O-])c1)C(C)CCc1ccccc1 (centres undefined)	-24	-7	0	4	-4	39*
N#CC1=C(N)NC(SCc2ccc(Br)cc2)=C(C#N)C12CCCCC2	-4	0	8	5	24*	13
O=C1NC(=S)S/C1=C\c1cc(Cl)cc(Cl)c1O	-13	40*	37*	0	14	36*
O=C(CSc1ccc2ccccc2n1)c1ccc2c(c1)OCO2	1	-1	-1	-8	28*	5
Cc1ccc(NC(=O)CN2CCc3cc4c(cc3C2C)OCCCO4)cc1C (centres undefined)	0	-3	2	24	-5	0
COc1ccc(CN2CCN(C(=O)c3cc(-c4cccnc4)nc4ccc(Cl)cc34)CC2)c(OC)c1OC	-22	-3	6	-19	13	58*
CCc1nc2ccc(C(=O)NCCCn3ccnc3)cn2c1N(C)C(=O)COc1ccccc1	0	-7	0	0	-6	1
CC(OC(=O)/C(C#N)=C/c1ccc(N(C)C)cc1)C(=O)NCc1ccco1 (centres undefined)	-1	4	3	-14	8	3
CC(C)CC[n+]1ccn(-c2nc3ccccc3nc2[N-]S(=O)(=O)c2ccc(Cl)cc2)c1	6	2	0	-21	20	1
